Test results taken from PubChem BioAssay (NCATS).
Inconclusive results are not listed. A call without a number means that no potency is given here. Calls of active or inactive are those of the source. Unless noted, calls come from the whole dose curve; as a rule, active = well fitted curve in the direction sought with a large enough effect; inconclusive = small, poorly fitted or top-dose-only effect, or another doubt; inactive = no such curve, though single readings can be large; an effect the other way counts as inactive or inconclusive.

biological target: Calcium and integrin-binding protein 1 (Homo sapiens) (UniProt Q99828); test: Validation qHTS for Identification of Calcium Integrin Binding protein 1 (CIB1) Competitor (AID 1508618); conditions: CIB1-GST / FITC-alphaIIb peptide fluorescence polarization; series mostly up to 114 µM
Sequence (Q99828 whole entry, looked up): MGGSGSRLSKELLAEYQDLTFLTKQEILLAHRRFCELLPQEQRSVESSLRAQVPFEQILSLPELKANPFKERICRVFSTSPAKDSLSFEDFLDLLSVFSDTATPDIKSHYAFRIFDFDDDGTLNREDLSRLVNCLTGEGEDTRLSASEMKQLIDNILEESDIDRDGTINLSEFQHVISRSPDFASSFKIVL
Procedure, shortened: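 In this qHTS validation, the LOPAC set (up to 114 uM) was tested for blocking CIB1 binding to a fluorescein-tagged alphaIIb peptide, with FP detection at 480/540 nm.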

| Compound | Potency |
| --- | --- |
| Nc1cc2c(ncn2CCOCP(=O)(O)O)c(=O)[nH]1 | inactive |
| c1ccc2c(c1)[I+]c1ccccc1-2 | inactive |
| CCn1cnc2c(Nc3cccc(Cl)c3)nc(N[C@@H]3CCCC[C@@H]3N)nc21 | inactive |
| CNc1ccc2oc(C[C@H]3O[C@@]4(CC[C@H]3C)O[C@H]([C@H](C)C(=O)c3ccc[nH]3)[C@H](C)C[C@H]4C)nc2c1C(=O)O | inactive |
| CC1(C(=O)O)C2CCC(O2)C1(C)C(=O)O (stereo unspecified) | inactive |
| CCCN1CCc2cccc3c2[C@H]1Cc1ccc(O)c(O)c1-3 | inactive |
| O=C(NC1CN2CCC1CC2)c1cc2ccoc2cn1 (stereo unspecified) | inactive |
| O=c1ccc2[nH]cc(C3=CCNCC3)c2[nH]1 | inactive |

biological target: Calcium and integrin-binding protein 1 (Homo sapiens) (UniProt Q99828); test: Primary qHTS for Identification of Calcium Integrin Binding Protein 1 (CIB1) Competitor (AID 1508620); conditions: CIB1-GST / FITC-alphaIIb peptide fluorescence polarization; series mostly up to 114 µM; note: potency is the fitted concentration of half-maximal effect
Procedure, shortened: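 Fluorescence polarization competition: CIB1-GST (1 uM final) preincubated with compound 15 min at room temperature, then FITC-labeled alphaIIb peptide (100 nM final) added for another 15 min. Polarization read at Ex 480/Em 540.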

| Compound | Potency |
| --- | --- |
| CCCCCCn1c(=O)c(C(=O)Nc2ccc(C(=O)OCCC)cc2)c(O)c2ccccc21 | inactive |
| C[C@H](NC(=O)Cc1cc(F)cc(F)c1)C(=O)N[C@@H]1N=C(c2ccccc2)c2ccccc2N(C)C1=O | inactive |
| CCCSP(=O)(OCC)SCCC | inactive |
| C=C(C)[C@H]1O[C@H]2CC[C@@]3(C)[C@@](O)(CC[C@H]4[C@@H]5OC(C)(C)[C@H]6C[C@@H]7C(=C)Cc8c(Cl)cc9[nH]c(c5c9c8[C@@]76O)[C@@]43C)[C@]23O[C@@H]3[C@H]1O | inactive |
| OCCCCC#Cc1cncc(OC[C@@H]2CCN2)c1 | inactive |
| Cc1cc(C(=O)CN2CCCC2)c(C)n1-c1ccc(F)cc1 | inactive |
| CCc1c(C(=O)C(N)=O)c2c(OCC(=O)OC)cccc2n1Cc1ccccc1 | inactive |
| CC1=CC2/C=C(\C)CCC(O)C3OC(C)(C)OC3CC(=O)OC23C(=O)NC(CC(C)C)C3C1C (stereo unspecified) | inactive |
| COC1CC(=O)C23C(=O)NC(CC(C)C)C2C(C)=C(C)C(OO)C3/C=C(\C)CCC(O)C1O (stereo unspecified) | inactive |
| C[CH2][Hg][S]c1ccccc1C(=O)O | 22.4 µM (active) |
| CN(C(=O)Cc1ccccc1)C(CN1CCCC1)c1ccccc1 (stereo unspecified) | inactive |
| CCc1[nH]c2ccc(OC)cc2c1CCN(C)C | inactive |
| Cc1cn(C[C@H](N)C(=O)O)c(=O)n(Cc2cc(-c3ccccc3)sc2C(=O)O)c1=O | inactive |
| CCOc1ccccc1-n1c(C(C)N2CCN(C(=O)COc3ccc(Cl)cc3)CC2)nc2ccccc2c1=O (stereo unspecified) | inactive |
| CC(C)[C@@H](CN1CC[C@@](C)(c2cccc(O)c2)[C@@H](C)C1)NC(=O)[C@H]1Cc2ccc(O)cc2CN1 | inactive |
| CC(N)Cc1c[nH]c2ccccc12 (stereo unspecified) | inactive |
| CC(C)(O)[C@H]1O[C@H]2CC[C@@]3(C)[C@@](O)(CC[C@H]4Cc5c([nH]c6ccccc56)[C@@]43C)C2=CC1=O | inactive |
| CC1C/C=C/C(O)C(O)CC/C=C/c2cc(O)cc(O)c2C(=O)O1 (stereo unspecified) | inactive |
| COc1ccccc1CN[C@H]1C2CCN(CC2)[C@H]1C(c1ccccc1)c1ccccc1 | inactive |
| Clc1ccc(OCC2=NCCN2)cc1Cl | inactive |
| COc1cc(C)[nH]c(=O)c1CNC(=O)c1c(C)n([C@H](C)C2CCOCC2)c2ccccc12 | inactive |
| CCCCCOc1cc2c(cc1-c1cc(/C=C/C(=O)O)ccc1O)C(C)(C)CCC2(C)C | inactive |
| Cc1c(Cl)cccc1S(=O)(=O)Nc1nc(CC(=O)N2CCN(C)CC2)cs1 | inactive |
| OC1(c2ccc(Cl)cc2)c2ccccc2C2=NCCN21 (stereo unspecified) | inactive |
| Cc1cccc(NC(=O)N[C@@H]2N=C(c3ccccc3)c3ccccc3N(C)C2=O)c1 | inactive |
| CC(C)(C)c1cc(C(C)(C)C)c2c(c1)C(O)(C(F)(F)F)C(=O)O2 (stereo unspecified) | inactive |
| C[C@]12CC[C@@H](O)C[C@H]1CC[C@@H]1[C@@H]2CC[C@]2(C)C(=O)CC[C@@H]12 | inactive |
| COc1cc(CCNCc2ccccc2O)c(OC)cc1C#N | inactive |
| COC(=O)N1CCN(C(=O)Cc2ccc(Cl)c(Cl)c2)[C@@H](CN2CCCC2)C1 | inactive |
| Cn1ncnc1COc1nn2c(-c3c(F)cccc3F)nnc2cc1C1CCC1 | inactive |

tested on: not listed separately; test: Primary qHTS for small molecule stabilizers of the endoplasmic reticulum resident proteome: Secreted ER Calcium Modulated Protein (SERCaMP) assay (AID 1508630); conditions: SH-SY5Y GLuc-SERCaMP (Gaussia luciferase released on ER calcium loss) secretion, thapsigargin, luminescence; series mostly up to 38.4 µM
Procedure, shortened: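 GLuc-SERCaMP-expressing SH-SY5Y cells, pretreated 16 h with compound, are challenged with thapsigargin to empty ER calcium stores; after 4 h, coelenterazine is added directly to the medium and luminescence is imaged.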

| Compound | outcome |
| --- | --- |
| c1ccc2c(c1)[I+]c1ccccc1-2 | inactive |
| CCn1cnc2c(Nc3cccc(Cl)c3)nc(N[C@@H]3CCCC[C@@H]3N)nc21 | inactive |
| CNc1ccc2oc(C[C@H]3O[C@@]4(CC[C@H]3C)O[C@H]([C@H](C)C(=O)c3ccc[nH]3)[C@H](C)C[C@H]4C)nc2c1C(=O)O | inactive |
| C[CH2][Hg][S]c1ccccc1C(=O)O | inactive |
| CC1(C(=O)O)C2CCC(O2)C1(C)C(=O)O (stereo unspecified) | inactive |
| CCCN1CCc2cccc3c2[C@H]1Cc1ccc(O)c(O)c1-3 | inactive |
| O=c1ccc2[nH]cc(C3=CCNCC3)c2[nH]1 | inactive |

biological target: Cytochrome P450 2D6 (Homo sapiens) (UniProt P10635); test: Cytochrome P450 family 2 subfamily D member 6 (CYP2D6) small molecule antagonists: luciferase biochemical (cell-free) qHTS assay (AID 1645840; active = well fitted curve in the direction sought with a large enough effect in the repeat runs; an effect the other way counts as inactive or inconclusive; note: nearly all actives have a fitted effect of over 55% in size; note: potency is the fitted concentration of half-maximal effect); conditions: P450-Glo CYP2D6 enzyme, luciferin luminescence, 1 h; series mostly up to 57.4 µM
Sequence (P10635 whole entry, looked up): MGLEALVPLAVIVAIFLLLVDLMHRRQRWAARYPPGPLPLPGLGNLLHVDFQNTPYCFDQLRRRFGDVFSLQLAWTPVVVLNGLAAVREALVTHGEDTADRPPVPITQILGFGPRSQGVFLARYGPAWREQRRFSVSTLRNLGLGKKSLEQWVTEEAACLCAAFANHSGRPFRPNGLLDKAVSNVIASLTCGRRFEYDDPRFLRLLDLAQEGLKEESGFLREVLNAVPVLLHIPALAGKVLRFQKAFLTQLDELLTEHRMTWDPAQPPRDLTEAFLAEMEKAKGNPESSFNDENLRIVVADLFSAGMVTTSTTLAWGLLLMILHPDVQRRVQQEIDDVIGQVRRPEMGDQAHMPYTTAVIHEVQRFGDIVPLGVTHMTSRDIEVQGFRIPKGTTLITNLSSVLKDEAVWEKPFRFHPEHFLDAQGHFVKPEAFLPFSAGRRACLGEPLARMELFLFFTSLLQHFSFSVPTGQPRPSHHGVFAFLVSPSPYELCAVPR
Procedure, shortened: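 P450-Glo luminescent screen: recombinant CYP2D6 enzyme–proluciferin substrate mix preincubated with compound 10 min at room temperature, then NADPH regeneration added for 1 h at room temperature. Detection reagent added for 20 min; luciferin light read as relative luminescence units.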

| Compound | Potency |
| --- | --- |
| CCCCCCn1c(=O)c(C(=O)Nc2ccc(C(=O)OCCC)cc2)c(O)c2ccccc21 | inactive |
| CCCSP(=O)(OCC)SCCC | 58.4 µM (active) |
| OCCCCC#Cc1cncc(OC[C@@H]2CCN2)c1 | inactive |
| Cc1cc(C(=O)CN2CCCC2)c(C)n1-c1ccc(F)cc1 | 0.952 µM (active) |
| CCc1c(C(=O)C(N)=O)c2c(OCC(=O)OC)cccc2n1Cc1ccccc1 | inactive |
| CN(C(=O)Cc1ccccc1)C(CN1CCCC1)c1ccccc1 (stereo unspecified) | 0.0849 µM (active) |
| CCc1[nH]c2ccc(OC)cc2c1CCN(C)C | 1.9 µM (active) |
| Cc1cn(C[C@H](N)C(=O)O)c(=O)n(Cc2cc(-c3ccccc3)sc2C(=O)O)c1=O | inactive |
| CCOc1ccccc1-n1c(C(C)N2CCN(C(=O)COc3ccc(Cl)cc3)CC2)nc2ccccc2c1=O (stereo unspecified) | inactive |
| CC(C)[C@@H](CN1CC[C@@](C)(c2cccc(O)c2)[C@@H](C)C1)NC(=O)[C@H]1Cc2ccc(O)cc2CN1 | 6.01 µM (active) |
| CC(N)Cc1c[nH]c2ccccc12 (stereo unspecified) | 23.9 µM (active) |
| COc1ccccc1CN[C@H]1C2CCN(CC2)[C@H]1C(c1ccccc1)c1ccccc1 | 0.19 µM (active) |
| Clc1ccc(OCC2=NCCN2)cc1Cl | 8.49 µM (active) |
| COc1cc(C)[nH]c(=O)c1CNC(=O)c1c(C)n([C@H](C)C2CCOCC2)c2ccccc12 | inactive |
| Cc1c(Cl)cccc1S(=O)(=O)Nc1nc(CC(=O)N2CCN(C)CC2)cs1 | inactive |
| OC1(c2ccc(Cl)cc2)c2ccccc2C2=NCCN21 (stereo unspecified) | 2.68 µM (active) |
| Cc1cccc(NC(=O)N[C@@H]2N=C(c3ccccc3)c3ccccc3N(C)C2=O)c1 | inactive |
| CC(C)(C)c1cc(C(C)(C)C)c2c(c1)C(O)(C(F)(F)F)C(=O)O2 (stereo unspecified) | inactive |
| COc1cc(CCNCc2ccccc2O)c(OC)cc1C#N | 1.9 µM (active) |
| COC(=O)N1CCN(C(=O)Cc2ccc(Cl)c(Cl)c2)[C@@H](CN2CCCC2)C1 | 4.77 µM (active) |
| Cn1ncnc1COc1nn2c(-c3c(F)cccc3F)nnc2cc1C1CCC1 | inactive |
